Screens from PubChem.
Many of the other results were omitted from the sample, so hits are more common in it than they were.
IDE exosite FP: displaces the probe from the exo-site of human IDE | P14735 | purified IDE, FL-6b probe fluorescence polarization; hits give low values | z-score at 20 µM | hit rate 6.3% among 17,000 | AID 1259349;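 active = z-score of -3 or lower, meaning strong loss of probe binding signal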;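 note: His-tagged human IDE residues 42-1019 made in E. coli with 30 nM FL-6b probe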
Hits are given with their value; 0 = inactive; ! = a repeat was not active.

SMILES	IDE exosite FP
CN(C)C(=O)c1cccc(-c2ccc3n(c2=O)C[C@@H]2[C@@H](CO)[C@H](C(=O)NCC4CC4)N[C@H]32)c1	0
CCCC#Cc1ccc([C@@H]2[C@H](CO)N3C(=O)CN(C(=O)c4ccccn4)C[C@@H]23)cc1	-3.2
N#C[C@H]1[C@H](c2ccc(C#Cc3ccc(F)cc3)cc2)[C@H](CO)N1C(=O)C1CC1	0
O=C(NC[C@@H]1[C@@H](c2ccccc2)[C@H](CO)N1Cc1ccccn1)C1CC1	0
O=C1CN(Cc2ccc(F)cc2)C[C@H]2[C@@H](c3ccc(-c4ccccc4F)cc3)[C@H](CO)N12	0
O=C(Nc1cccc(F)c1)N1CCCCN2[C@H](CO)[C@@H](c3ccc(C#CC4CC4)cc3)[C@H]2C1	0
CC(=O)N1CCCCN2[C@H](CO)[C@@H](c3ccc(-c4ccccc4)cc3)[C@H]2C1	0
Cc1ccccc1-c1ccc(C2[C@@H]3CN(Cc4cncnc4)C[C@H]2N3)cc1 (some centres not stated)	0
O=C(Nc1ccccc1F)N1CCCCN2[C@H](CO)[C@@H](c3ccc(C#Cc4ccccc4)cc3)[C@@H]2C1	0
COc1ccc(-c2ccc([C@@H]3[C@@H](CO)N4C(=O)CN(Cc5ccccc5)C[C@H]34)cc2)cc1	0
C[C@@H]1CN([C@@H](C)CO)C(=O)CCCn2nncc2CO[C@H]1CN(C)C(=O)Nc1ccc2c(c1)OCCO2	0
COc1ccc(-c2ccc([C@@H]3[C@@H](C#N)N(C(=O)C4CCC4)[C@H]3CO)cc2)cc1	0
Cc1ccc(-c2ccc([C@@H]3[C@H](CO)N4C(=O)CN(C(=O)CN5CCOCC5)C[C@@H]34)cc2)cc1	0
Cc1cccc(-c2ccc([C@@H]3[C@H]4CN(C(=O)NC(C)C)CCCCN4[C@H]3CO)cc2)c1	-12
CO[C@@H](CN(C)C(=O)c1cnccn1)[C@H](C)CN([C@H](C)CO)S(=O)(=O)c1ccccc1	0
CN(C)C(=O)c1ccc(-c2ccc([C@@H]3[C@@H](CO)N4CCCCN(S(C)(=O)=O)C[C@@H]34)cc2)cc1	0
CC(C)C#Cc1ccc([C@@H]2[C@@H](CO)N(C(=O)CN(C)C)[C@H]2C#N)cc1	0
O=C(NC[C@H]1[C@@H](c2ccccc2)[C@@H](CO)N1CC1CCCC1)c1cccnc1	0
N#Cc1ccc(-c2ccc([C@@H]3[C@@H](CO)N4C(=O)CN(C(=O)Cc5ccccc5)C[C@H]34)cc2)cc1	0
O=C(c1cccc(F)c1)N1CC(=O)N2[C@H](CO)[C@@H](c3ccc(-c4cccnc4)cc3)[C@H]2C1	0
N#C[C@@H]1[C@@H](c2ccccc2C2=CCCC2)[C@H](CO)N1C(=O)C1CCC1	0
Cc1ccccc1S(=O)(=O)N1CC(=O)N2[C@@H](CO)[C@@H](c3ccc(C#CCN(C)C)cc3)[C@@H]2C1	0
CCC(=O)N(C[C@H]1[C@H](c2ccccc2)[C@@H](CO)N1S(C)(=O)=O)C(C)C	0
CCCNC(=O)N1CC(=O)N2[C@H](CO)[C@H](c3ccc(C#Cc4ccccc4)cc3)[C@H]2C1	0
CCCNC(=O)N1CC(=O)N2[C@H](CO)[C@@H](c3ccc(C#Cc4cccc(OC)c4)cc3)[C@H]2C1	0
SMILES	IDE exosite FP
Cn1cnc(S(=O)(=O)N2CCCCN3[C@@H](CO)[C@@H](c4ccc(-c5ccccc5)cc4)[C@@H]3C2)c1	-5.6
C[C@H](CO)N1C[C@H](C)[C@@H](CN(C)C(=O)NC2CCCCC2)OCc2ccccc2-c2ccccc2C1=O	0
COc1ccc(-c2ccc([C@@H]3[C@H](CO)N4CCCCN(C(=O)NC(C)C)C[C@@H]34)cc2)cc1	-5.6
CCNC(=O)C[C@@H]1CC[C@@H]2[C@H](COC[C@@H](O)CN2C(=O)C2CCCC2)O1	0
COc1ccc2c3c([nH]c2c1)[C@H](CO)N(C(=O)C1CCOCC1)CC31CCN(S(C)(=O)=O)CC1	0
CC(C)(C)[S@@](=O)N1Cc2cc(C(=O)NCc3ccccc3F)nc(-c3cccc(-c4cncnc4)c3)c2[C@H]1CCO	-5.53
O=C(Nc1cccc(F)c1)N1CC(=O)N2[C@@H](CO)[C@H](c3ccc(-c4ccccc4F)cc3)[C@@H]2C1	0
O=C(Nc1cccc(F)c1)N1[C@@H]2CNC[C@H]1C2c1ccc(-c2cccnc2)cc1 (some centres not stated)	0
O=C(Nc1ccccc1F)N1CCCCN2[C@@H](CO)[C@@H](c3ccc(C#Cc4ccccc4)cc3)[C@@H]2C1	0
N#C[C@H]1[C@H](c2ccccc2-c2ccccc2F)[C@@H](CO)N1C(=O)C1CC1	0
CS(=O)(=O)N1CCCCN2[C@H](CO)[C@@H](c3ccc(C4=CCCC4)cc3)[C@H]2C1	0
COc1ccccc1-c1ccc([C@@H]2[C@H](CO)N3CCCCN(S(=O)(=O)c4cn(C)cn4)C[C@@H]23)cc1	-13
O=C(NC[C@@H]1[C@@H](c2ccccc2)[C@@H](CO)N1Cc1cccnc1)C1CCCCC1	0
O=C(c1ccccc1)N1C[C@@H]2[C@H](c3ccccc31)[C@H](CO)N2Cc1ccccn1	0
C/C=C/c1ccc([C@H]2[C@@H](CO)N3C(=O)CN(C(=O)Nc4cccc(OC)c4)C[C@@H]23)cc1	0
Fc1ccc(-c2ccc(C3[C@@H]4CN(Cc5cccc(F)c5)C[C@H]3N4)cc2)cc1 (some centres not stated)	0
COc1ccc(C#Cc2ccc([C@H]3[C@@H](CO)N4C(=O)CN(C(=O)NC(C)C)C[C@H]34)cc2)cc1	0
CCCC#Cc1ccc([C@H]2[C@@H](CO)N3C(=O)CN(C(=O)Nc4cccc(F)c4)C[C@H]23)cc1	0
COc1ccc(-c2ccc([C@H]3[C@@H](C#N)N(C(=O)NC4CCCCC4)[C@@H]3CO)cc2)cc1	0
COc1ccc(-c2ccc([C@@H]3[C@@H](CO)N4C(=O)CNC[C@@H]34)cc2)cc1	0
Cn1cnc(S(=O)(=O)N2CCCCN3[C@@H](CO)[C@H](c4ccc(C#CC5CCCC5)cc4)[C@@H]3C2)c1	0
N#C[C@@H]1[C@@H](c2ccccc2C2=CCCC2)[C@@H](CO)N1C(=O)NC1CCCCC1	0
Cc1cccc(-c2ccc([C@H]3[C@H](CO)N4CCCCN(Cc5ccncc5)C[C@@H]34)cc2)c1	-3.7
O=C(c1ccncc1)N1CC(=O)N2[C@H](CO)[C@@H](c3ccc(-c4ccccc4)cc3)[C@@H]2C1	0
COc1ccccc1-c1ccc([C@@H]2[C@@H](C#N)N(C(=O)C3CCCCC3)[C@@H]2CO)cc1	-14
SMILES	IDE exosite FP
COc1cccc(-c2ccc([C@@H]3[C@H]4CN(C(=O)CN5CCOCC5)CC(=O)N4[C@H]3CO)cc2)c1	-5.5
O=C(C1CCOCC1)N1CC(=O)N2[C@H](CO)[C@H](c3ccc(C#Cc4cccc(F)c4)cc3)[C@@H]2C1	-8.17
CC(C)(C)[S@](=O)N1Cc2cc(C(=O)NCC(F)(F)F)nc(-c3cccc(-c4cccc(F)c4)c3)c2[C@@H]1CCO	0
O=S(=O)(c1ccccc1F)N1CCCCN2[C@H](CO)[C@H](c3ccc(-c4cccnc4)cc3)[C@@H]2C1	0
CCCC#Cc1ccc([C@@H]2[C@H]3CN(C(=O)c4ccccn4)CC(=O)N3[C@H]2CO)cc1	0
O=C(CN1CCOCC1)N1CCCCN2[C@H](C1)[C@@H](c1ccc(/C=C/c3ccccc3)cc1)[C@@H]2CO	-4.6
O=C(N[C@H]1C=C[C@H](CC(=O)N2CCC(Cc3ccccc3)CC2)O[C@H]1CO)c1cnccn1	0
